Out of some 69,000 compounds screened, fewer than 10 were called active. Not shown: some 100% with an inconclusive outcome. The rule behind the calls is not given here. The list shows a part of the results.

Chain of UDP-N-acetylglucosamine--peptide N-acetylglucosaminyltransferase 110 kDa subunit (Homo sapiens) (O15294 whole entry, looked up): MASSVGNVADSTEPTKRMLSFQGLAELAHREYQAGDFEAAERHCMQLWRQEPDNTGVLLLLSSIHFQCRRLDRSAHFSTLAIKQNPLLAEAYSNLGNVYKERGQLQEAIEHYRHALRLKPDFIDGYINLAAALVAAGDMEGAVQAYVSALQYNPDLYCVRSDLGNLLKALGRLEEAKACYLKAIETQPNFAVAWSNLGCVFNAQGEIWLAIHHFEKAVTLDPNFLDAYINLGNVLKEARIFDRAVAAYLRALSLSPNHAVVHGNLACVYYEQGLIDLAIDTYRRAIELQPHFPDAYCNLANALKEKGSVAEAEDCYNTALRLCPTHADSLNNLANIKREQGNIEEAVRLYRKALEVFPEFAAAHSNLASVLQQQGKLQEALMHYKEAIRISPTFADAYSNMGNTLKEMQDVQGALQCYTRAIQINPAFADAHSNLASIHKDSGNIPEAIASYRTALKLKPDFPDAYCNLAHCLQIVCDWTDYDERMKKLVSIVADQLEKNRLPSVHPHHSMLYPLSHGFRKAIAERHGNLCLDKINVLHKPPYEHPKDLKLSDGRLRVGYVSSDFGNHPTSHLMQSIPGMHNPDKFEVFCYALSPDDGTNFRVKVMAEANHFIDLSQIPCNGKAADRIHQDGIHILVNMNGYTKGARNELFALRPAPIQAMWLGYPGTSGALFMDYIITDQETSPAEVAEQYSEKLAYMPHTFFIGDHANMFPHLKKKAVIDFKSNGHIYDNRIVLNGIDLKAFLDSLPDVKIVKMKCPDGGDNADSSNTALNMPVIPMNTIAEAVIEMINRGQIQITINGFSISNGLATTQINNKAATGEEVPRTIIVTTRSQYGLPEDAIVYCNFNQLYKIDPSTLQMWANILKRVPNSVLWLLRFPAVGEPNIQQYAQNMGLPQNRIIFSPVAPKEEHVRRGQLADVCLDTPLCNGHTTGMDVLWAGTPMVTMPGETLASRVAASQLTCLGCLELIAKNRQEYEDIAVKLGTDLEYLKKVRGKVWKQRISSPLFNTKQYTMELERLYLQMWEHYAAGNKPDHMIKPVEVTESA

The experiment deals with UDP-N-acetylglucosamine--peptide N-acetylglucosaminyltransferase 110 kDa subunit (Homo sapiens) (UniProt O15294). In words: O-Glc NAc Transferase (sOGT). The note with it: sOGT fluorescence polarization UDP-GlcNAc probe displacement. An excerpt:
NIH Molecular Libraries Screening Centers Network [MLSCN]
NIH Chemical Genomics Center [NCGC]
Suzanne Walker [Harvard Medical School]
OGT is the sole enzyme that mediates the attachment of O-GlcNAc groups to serine and threonine residues in the nucleus and cytoplasm of eukaryotic cells, and no specific inhibitors are known. This type of glycosylation is involved in signal transduction and plays a key role in many essential cellular processes. High O-GlcNAc levels have been correlated to insulin resistance and type 2 diabetes. In addition to elucidating the role of O-GlcNAc in cellular processes, inhibitors of OGT might be useful in studying and perhaps treating type 2 diabetes. Since HTS-amenable direct assay for OGT activity is currently unavailable, a simpler substrate-displacement screen was performed. The signal measured is based on the change in fluorescence polarization of a fluorescein-labeled UDP-GlcNAc upon displacement from its complex with OGT. Recombinant truncated version of the enzyme, sOGT, as well as labeled probe, were made available by Suzanne Walker and Benjamin Gross, Harvard Medical School.
NCGC Assay Protocol Summary:
20 mM phosphate buffer, pH 8.0, 0.01% Tween-20, 500 uM THP (Tris (hydroxypropyl) phosphine).
50 nM/1.5 uM sOGT /100 uM UDP in columns 3 and 4 as negative control (full inhibition of binding, 0 % activity).
50 nM probe/1.5 uM sOGT in columns 1, 2, 5-48. Titration of UDP control (from 40 mM, then 1:2) pin-transferred to column 2. Column 1 is neutral (100% activity).
Three uL of reagents were dispensed to 1536-well Greiner black plates. Compounds and controls (20 nL) were transferred via Kalypsys PinTool. The plates were incubated for 15 min at room temperature, and then read on ViewLux (Perkin-Elmer) High-throughput CCD imager using fluorescein polarization filter set and 45 seconds exposure time. During dispense, reagent bottles were kept submerged into 4 deg C water bath and all liquid lines were covered with aluminum foil to minimize probe and protein degradation.
Keywords: NIH Roadmap, MLSCN, MLI, MLSMR, sOGT, qHTS, NCGC
For `Cc1cc(-c2ccc(N=Nc3ccc4c(S(=O)(=O)O)cc(S(=O)(=O)O)c(N)c4c3O)c(C)c2)ccc1N=Nc1ccc2c(S(=O)(=O)O)cc(S(=O)(=O)O)c(N)c2c1O`, the Potency is 43.7 µM (active).

As to `Nc1c(S(=O)(=O)O)cc(Nc2ccc(Nc3nc(Cl)nc(Nc4ccc(S(=O)(=O)O)cc4)n3)c(S(=O)(=O)O)c2)c2c1C(=O)c1ccccc1C2=O`, the Potency was 22.3 µM (active).

For the compound `CCCCCCCCCCCCC/C=C\[C@@H](O)[C@H](CO)NC(C)=O`, the Potency was 25.2 µM (active).

`CCCn1c(=O)c(C)cn2nc(N)nc12`: the Potency is 31.1 µM (active).

As for `O=C(O)C1=CC(=C(c2ccc(O)c(C(=O)O)c2)c2ccc(O)c(C(=O)O)c2)C=CC1=O`, the Potency is 21.8 µM (active).

The values above are taken from PubChem BioAssay AID447 (National Center for Advancing Translational Sciences (NCATS), 2006).
